39 molecules from the supplement of paper PMC12669032 can be followed below.

For the first assay, the system named is Odoribacter splanchnicus. Put plainly: growth AUC relative to DMSO control (median of replicates) (fraction); higher = more growth (less inhibition), active = hit call of the paper. The note with it: 20 µM; 24 h. Put shortly: (§1)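 Area under the growth curve was normalised to the plate median of solvent-only wells, except on the industrial chemical plate, where row and column medians were used. Curves came from gut bacterial monocultures grown anaerobically at 37 °C in mGAM with 20 µM compound (1% DMSO), starting at OD600 0.05 and read at OD600 every hour for 24 h. The minimum OD of each curve was set to 0, and values are medians of three biological replicates grown on separate days.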
In the case of `COP(=S)(OC)Oc1cc(Cl)c(Br)cc1Cl`, the “growth AUC” value was 1.02 (inactive).

Regarding `CC(C)C1(C)N=C(c2ncccc2C(=O)O)NC1=O` (configuration not stated), the “growth AUC” value was 0.989 (inactive).

Regarding `O=c1oc2ccccc2c(O)c1C1CCCc2ccccc21` (configuration not stated), the “growth AUC” value was 0.959 (inactive).

The next assay deals with Parabacteroides distasonis. The assay is described as above. Particulars: 20 µM; 24 h;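 active = AUC reduced over 20% with Padj below 0.05 in at least 2 of 3 replicates; inactive = otherwise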. An outline of the steps:
as §1
Turning to `COP(=S)(OC)Oc1ccc(S(N)(=O)=O)cc1`, the “growth AUC” value is 0.992 (inactive).

Turning to `CCCCOC(=O)[C@@H](C)Oc1ccc(Oc2ccc(C#N)cc2F)cc1`, the “growth AUC” value is 0.704 (active).

As for `CCC(C)(C)c1ccc(O)cc1`, the “growth AUC” value is 1.03 (inactive).

With `CCCCCCCCCc1ccc(O)cc1`, the “growth AUC” value is 0.885 (inactive).

As to `CC(C)OC(=O)Nc1ccccc1`, the “growth AUC” value is 1.01 (inactive).

With `CCCCc1c(C)nc(NCC)nc1OS(=O)(=O)N(C)C`, the “growth AUC” value was 0.598 (active).

Regarding `CCOP(=S)(OCC)Oc1cc(-c2ccccc2)on1`, the “growth AUC” value is 0.854 (inactive).

Take `C=CC(N)=O`: the “growth AUC” value was 0.976 (inactive).

Regarding `CC(C)C(C(=O)OC(C#N)c1cccc(Oc2ccccc2)c1)c1ccc(OC(F)F)cc1` (configuration not stated), the “growth AUC” value is 0.983 (inactive).

On to `Oc1ccccc1-c1ccccc1`, for which the “growth AUC” value was 0.976 (inactive).

In the case of `FC(F)C(F)(F)OCC(Cn1cncn1)c1ccc(Cl)cc1Cl` (configuration not stated), the “growth AUC” value is 0.951 (inactive).

As to `Nc1ccc(Cc2ccc(N)c(Cl)c2)cc1Cl`, the “growth AUC” value was 1.08 (inactive).

For the molecule `Nc1cccc(Cl)c1Cl`, the “growth AUC” value is 1.02 (inactive).

Consider `COC(=O)NS(=O)(=O)c1ccc(N)cc1`, for which the “growth AUC” value is 1.08 (inactive).

In the case of `CC(C)=CC1C(C(=O)OCc2cccc(Oc3ccccc3)c2)C1(C)C` (mixture of isomers), the “growth AUC” value was 0.924 (inactive).

On to `COP(=S)(OC)SCC(=O)N(c1ccc(Cl)cc1)C(C)C`, for which the “growth AUC” value is 0.861 (inactive).

Turning to `CC(=O)O.CC(=O)O.CC(=O)O.NC(N)=NCCCCCCCCNCCCCCCCCN=C(N)N`, the “growth AUC” value was 0.213 (active).

Turning to `N#Cc1c(Cl)c(Cl)c(Cl)c(C#N)c1Cl`, the “growth AUC” value is 0.682 (active).

As to `CCOP(=O)(NC(C)C)Oc1ccc(SC)c(C)c1` (configuration not stated), the “growth AUC” value is 0.77 (inactive).

Turning to `[CH3][Hg][Cl]`, the “growth AUC” value is 0.918 (inactive).

For `ClC1=C(Cl)C2(Cl)C3COCC3C1(Cl)C2(Cl)Cl` (configuration not stated), the “growth AUC” value is 0.987 (inactive).

As for `c1cc2c3c(cccc3c1)CC2`, the “growth AUC” value was 1.01 (inactive).

As to `CO/N=C(/C(=O)OC)c1ccccc1COc1ccccc1C`, the “growth AUC” value is 0.944 (inactive).

For the molecule `O=C(Nc1ccc(F)cc1F)c1cccnc1Oc1cccc(C(F)(F)F)c1`, the “growth AUC” value is 0.962 (inactive).

For the molecule `ClC1=C(Cl)[C@]2(Cl)[C@@H]3[C@@H]4C[C@@H]([C@H]5O[C@@H]45)[C@@H]3[C@@]1(Cl)C2(Cl)Cl`, the “growth AUC” value was 1.05 (inactive).

As to `CC1(C)CCC(Cc2ccc(Cl)cc2)C1(O)Cn1cncn1` (configuration not stated), the “growth AUC” value is 0.927 (inactive).

As to `CC(C)(C)C(O)C(Cc1ccc(Cl)cc1Cl)n1cncn1` (mixture of isomers), the “growth AUC” value was 0.871 (inactive).

For `CC1(C)C(C=C(Cl)Cl)C1C(=O)OCc1cccc(Oc2ccccc2)c1` (mixture of isomers), the “growth AUC” value is 1 (inactive).

As to `O=[N+]([O-])C(Br)(CO)CO`, the “growth AUC” value was 1.03 (inactive).

On to `COc1cc(OC)nc(NC(=O)NS(=O)(=O)c2ncccc2C(=O)N(C)C)n1`, for which the “growth AUC” value is 1.02 (inactive).

Regarding `COC(=O)c1ccccc1S(=O)(=O)NC(=O)Nc1nc(C)cc(C)n1`, the “growth AUC” value was 1.04 (inactive).

Turning to `CCS(=O)(=O)c1nc2ccccn2c1S(=O)(=O)NC(=O)Nc1nc(OC)cc(OC)n1`, the “growth AUC” value was 1.02 (inactive).

On to `COc1cc(OC)nc(NC(=O)NS(=O)(=O)c2cc(NC=O)ccc2C(=O)N(C)C)n1`, for which the “growth AUC” value was 0.977 (inactive).

Regarding `O=C(Nc1ccccc1)Nc1cnns1`, the “growth AUC” value was 0.94 (inactive).

As for `CCSCCSP(=S)(OC)OC`, the “growth AUC” value is 1.05 (inactive).

For `Clc1cc(Cl)c(Cl)cc1Cl`, the “growth AUC” value is 1.05 (inactive).

In the case of `COP(=S)(OC)Oc1cc(Cl)c(Br)cc1Cl`, the “growth AUC” value was 0.946 (inactive).

On to `CC(C)C1(C)N=C(c2ncccc2C(=O)O)NC1=O` (configuration not stated), for which the “growth AUC” value is 1.04 (inactive).

As for `O=c1oc2ccccc2c(O)c1C1CCCc2ccccc21` (configuration not stated), the “growth AUC” value is 0.805 (inactive).
